NS1 function inh: influenza NS1 inhibition; AID 2326; 270,000 tested, 0.4% active; Potency, µM (doses to about 46.1 µM); calls by dose curve; also: actives are rising curves; nearly all actives have a fitted effect of over 50% in size
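Growth recovery, yeast-based: influenza A NS1 expressed in S. cerevisiae causes slow growth, and suppressors are detected by OD600. The parent strain without NS1 is used as positive control.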
Pf growth 48h: P. falciparum growth inhibition at 48 hours (one generation); 310,000 tested, 5.9% active; Potency, µM (highest dose often 28.7 µM), usual class: inhibitors; P. falciparum luciferase growth in erythrocytes, 48 h
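Compounds are pin-transferred into medium, infected erythrocytes (2% hematocrit, 0.1% parasitemia final) are added, and plates sit one parasite generation at 37 C in 5% CO2. Detection reagent is then added and luminescence measured.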
Cycloheximide cs: affects cycloheximide protein synthesis inhibition readout, counter-screen | cell reporter, cycloheximide protein synthesis inhibition counterscreen | max response, % | 300,000 tested, 12% active; in the data active = max response mostly above about 13%, no sharp cut-off; inactive = mostly below about 14%; also: read at 38.3 µM for the half of the compounds with a filed dose
Pf growth 96h: P. falciparum growth inhibition at 96 hours; 320,000 tested, 6.9% active; Potency, µM (highest dose often 28.7 µM), usual class: inhibitors; AID 504834; P. falciparum luciferase reporter growth, 96 h
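96 h incubation, 37 C, 5% CO2, of luciferase-reporter P. falciparum-infected RBCs (2% hematocrit, 0.05% parasitemia final) with test compounds; endpoint luminescence.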
Shiga toxin inh: inhibitors of Shiga toxin in Vero cells. Vero cells, Shiga toxin protein synthesis inhibition reporter. inhibition, % at 38.7 µM. 290,000 tested, 9.2% active; in the data active = inhibition mostly above about 28%, no sharp cut-off; inactive = mostly below about 43%
Sm TGR inh: blocks Schistosoma mansoni thioredoxin glutathione reductase; Q962Y6; purified TGR, DTNB reduction, TNB absorbance 405 nm; Potency, µM (doses to about 114 µM), hits mostly inhibitors; 360,000 tested, 3% active; AID 485364; also: nearly all actives have a fitted effect of over 60% in size
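First, TGR (20 nM dispensed) and NADPH were mixed with compound. Second, a 15 min room-temperature incubation followed. Third, further NADPH and then DTNB were added to start the reaction. Finally, TNB absorbance was monitored kinetically.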
Numbers stand for hits; 0 = inactive; ? = inconclusive; - = no result shown; [ ] = another dose, or the depositor's remark. A selection: hits, their analogues and other compounds. The true share with any hit is near 21%. Unless noted, calls follow the shape of the dose curve; as a rule, active = well fitted curve in the direction sought with a large enough effect; inconclusive = small, poorly fitted or top-dose-only effect, or another doubt; inactive = no such curve, though single readings can be large; an effect the other way counts as inactive or inconclusive.

SMILES	NS1 function inh	Pf growth 48h	Cycloheximide cs	Pf growth 96h	Shiga toxin inh	Sm TGR inh
O=C(CSc1nnc(SCc2ccc(Cl)cc2)s1)N1CCOCC1	0	0	0	?	0	0
Cc1ccc(Sc2nc([N+](=O)[O-])nn2C)cc1	0	0	0	?	0	0
CCCn1c(=O)[nH]c2nc(-c3ccc(S(=O)(=O)O)cc3)[nH]c2c1=O	-	-	0	-	0	-
CCOc1cccc(CN2CCN(c3cccc(C(F)(F)F)c3)CC2)c1O	0	2.3µM	0	-	0	0
O=C1NC(=S)N(Cc2ccco2)C(=O)/C1=C\c1cccs1	-	0	0	0	0	3.5µM
CCCSCCCNC(=O)CN1C(=O)COc2ccc(S(=O)(=O)N3CCC(C)CC3)cc21	-	-	-	-	-	5.62µM
Cc1ccc(S(=O)(=O)NCC(=O)OCC(=O)N(C)C2CCS(=O)(=O)C2)cc1 (centres undefined)	-	0	-	0	-	0
CCOC(=O)C1CCN(Cc2ccccn2)CC1	0	0	0	10µM	0	0
Cc1ccc(S(=O)(=O)NCC(c2ccco2)N2CCOCC2)cc1 (centres undefined)	0	0	0	0	0	0
c1ccc(Nc2nc(CSc3ncn[nH]3)cs2)cc1	-	0	43.5	0	68.1	?
COc1ccc(OCC(=O)Nc2ccc3c(c2)C(=O)NC3=O)cc1	0	0	0	12µM	0	0
COC(=O)c1ccc(Oc2ccc(C(F)(F)F)cn2)cc1	-	0	27.7	0	45.2	0
N#Cc1ccc2c(c1)C[C@]1(CCCCN3C(=O)c4ccccc4C3=O)Oc3c(c(=O)oc4ccc(F)cc34)C2O1	0	1.9µM	0	?	0	0[22.9 µM]
COc1c(O)ccc(/C=C(\C#N)c2nc3ccccc3[nH]2)c1[N+](=O)[O-]	0	0	40.5	4.15µM	63.9	0
O=C(COc1ncnc2ccc(Br)cc12)NCc1ccco1	0	0	0	0	0	0
O=C(O)c1cnc2ccccc2n1	0	0	0	0	0	0
COc1cccc(CNc2nccs2)c1O	0	0	24	0	-	0
CC1(C)CC(=O)C(C=NCCc2ccc(O)cc2)=C(O)C1	0	0	0	5.22µM	0	0
COc1ccc(C(=O)NCc2ccccc2CN2CCCC2)cc1S(=O)(=O)Nc1ccc(C)cc1	-	10µM	-	4.1µM	-	0
CC1CCCCN1C(=S)NC(=O)c1ccco1 (centres undefined)	-	0	-	0	-	0
Cc1csc(NC(=O)COc2ccc3c(c2)CCC3)n1	-	0	-	0	-	0
CCc1ccc(N2C(=O)C3C4C=CC(CC4)C3C2=O)cc1 (centres undefined)	0	?	0	0	48.2	0
COc1ccc(/C=C/C(=O)NCCCN2CCCC2)cc1	0	0	0	0	0	0
O=C(c1c(F)cccc1F)N(Cc1cccs1)C1CCCC1	0	0	0	0	0	-
COc1cc(/C=C/C(=O)O)cc(S(=O)(=O)Nc2ccc3[nH]c(=O)[nH]c3c2)c1OC	0	0	0	0	0	0
SMILES	NS1 function inh	Pf growth 48h	Cycloheximide cs	Pf growth 96h	Shiga toxin inh	Sm TGR inh
O=C(NC1CCCCC1)C1Cc2ccccc2CN1S(=O)(=O)c1ccc(F)cc1 (centres undefined)	0	?	0	13µM	0	0
Cc1ccc(NC(=O)C2CCCC2)cc1S(=O)(=O)N1CCOCC1	-	0	-	0	-	0
COCCNC(=O)c1[nH]c2cc(C)ccc2c1Sc1ccc(Cl)cc1	-	-	-	-	-	0
CC(NC(=O)c1ccco1)C1CCCO1 (centres undefined)	0	-	0	0	0	0
C=C1C(=O)O[C@@H]2[C@H]1CC[C@H](C)[C@]1(O)CCC(=O)[C@@]21C	0	0[0.00184 µM]	21	0	0	?
Clc1ccc(-c2csc(=Nc3cccnc3)n2CCCn2ccnc2)cc1Cl	0	12µM	0	4.7µM	0	0
CCOC(=O)C(CC)Sc1nnc(COc2ccc(C)cc2)n1-c1ccccc1 (centres undefined)	0	13µM	0	?	0	0
CCN(C(=O)C1CCCN(c2ncnc3c2nc2n3CCCCC2)C1)c1cccc(Cl)c1 (centres undefined)	0	?	0	?	0	0
Cc1nn(Cc2ccc(Cl)cc2)c(C)c1NC(=O)C(c1ccccc1)c1ccccc1	0	?	0	0	0	0
CC(C)NC(=O)COC(=O)c1ccccc1CSC1=NCCS1	0	?	0	?	0	0
Brc1ccc2oc(-c3ccn[nH]3)cc2c1	0	0	70	0	119	0
COc1ccccc1C1c2ccc3ccccc3c2Oc2ncn(CCCO)c(=N)c21 (centres undefined)	0	7.4µM	0	2.6µM	0	0
COc1cccc(NC(=O)CN(C)C(=O)CC(NC(=O)c2ccccc2Cl)c2ccccc2)c1 (centres undefined)	-	?	-	?	-	0
O=C(Nc1cccnc1)c1ccc(N2CCCC2)c([N+](=O)[O-])c1	0	0	29	0	0	0
COc1ccc(C)cc1S(=O)(=O)N1CCCCCC1	0	2.08µM	0	0	0	0
CCOC(=O)c1c(/N=C/c2cc([N+](=O)[O-])ccc2O)sc(C)c1C	-	?	0	9.3µM	0	0
CC1CCCCN1C(=O)COc1ccc(S(=O)(=O)N2CCCC2)cc1[N+](=O)[O-] (centres undefined)	-	0	-	12µM	-	0
COc1ccc(-n2ncc3c(N4CCCCC4)ncnc32)cc1	0	0	0	0	0	0
CCOC(=O)c1oc2cccc(OC(C)=O)c2c1C	0	0	39.4	0	68.0	0
Cc1n[nH]c(C)c1S(=O)(=O)N(CC(=O)Nc1ccc2c(c1)OCCO2)c1ccc(C(C)C)cc1	0	-	26.0	?	0	0
Cn1nccc1C(=O)N(CCN1CCCCC1)CC1CCCN(C2CCCC2)C1 (centres undefined)	0	0	23	0	0	0
CCC(C)C1/C=C\CCCC(=O)N1Cc1ccc(C)cc1 (centres undefined)	-	-	0	-	0	-
CCCn1c(SCC(=O)NNC(=O)c2ccc(C)cc2)nnc1C(C)C	0	0	0	0	0	0
CCc1noc(C)c1C(=O)N1CCCC(C(=O)c2cc(F)ccc2OC)C1 (centres undefined)	0	0	0	12µM	0	0
O=[N+]([O-])c1ccc(O)c(C=Nc2ccc3c(c2)OCO3)c1	0	0	24	0	16	0
SMILES	NS1 function inh	Pf growth 48h	Cycloheximide cs	Pf growth 96h	Shiga toxin inh	Sm TGR inh
COc1ccc2c(c1)SCC/C2=C\CN1C(=O)CCC1=O	0	0	0	0	0	0
Cc1c2cnn(CC(=O)Nc3c(F)c(F)cc(F)c3F)c(=O)c2c(C)n1Cc1ccccc1F	-	0	0	9.28µM	0	0
CC(=O)NC1CC2CCCC(C1)N2S(=O)(=O)c1cccc(F)c1 (centres undefined)	0	-	0	8.28µM	0	0[11.4 µM]
O=C(O)CSc1nnc(-c2ccccc2)c(-c2ccccc2)n1	0	0	0	0	0	0
Cc1ccccc1NC(=S)Nc1ccccc1	0	0	0	0	-	0
Cc1onc(-c2ccccc2Cl)c1C(=O)N1CCc2ccccc2C1	0	?	0	?	0	0

Screening results from PubChem BioAssay.
